Screen size: about 320,000 compounds; about 22,000 (6.9%) were called active. A call without a number means that no potency is given here. Roughly 27% stayed inconclusive and do not appear here. Only a selection was taken, and actives are over-represented in it overall. Values without a mark were called inactive. Calls follow the shape of the dose curve; as a rule, active = well fitted inhibition curve with a large enough effect; inconclusive = small, poorly fitted or top-dose-only effect, or another doubt; inactive = no such curve, though single readings can be large or run the other way.
test: Primary qHTS for delayed death inhibitors of the malarial parasite plastid, 96 hour incubation; conditions: P. falciparum luciferase reporter growth; series mostly up to 28.7 µM
Procedure, shortened: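 Delayed-death screen, second-generation endpoint: infected erythrocytes, 2% hematocrit, 0.05% parasitemia final; 96 hours at 37 C, 5% CO2; luciferase detection reagent; luminescence decrease equals reduced growth.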
Potency is read from the fitted curve at half-maximal effect.

Row | Compound | Potency | activity change, negative = inhibition
1 | O=C(CCl)Nc1ccc(Sc2ccc(NC(=O)CCl)cc2)cc1 | 1.85 µM (active) | 
2 | CCOC(=O)C1CCN(C(=O)C2CCN(S(=O)(=O)N3CCCC3)CC2)CC1 | 6.57 µM (active) | 
3 | CN(CC(=O)Nc1cccc(F)c1)C(=O)C1=COCCO1 | inactive | 
4 | COc1cc(NC(=O)c2ccc(-c3csc(C)n3)cc2)c(OC)cc1Cl | 4.15 µM (active) | 
5 | CCO[C@H]1OC(C(=O)O)=C[C@@H](C2CCCCC2)[C@@H]1CCCO | inactive | 
6 | Cc1ccc2nc(N(CCN(C)C)C(=O)C3=COCCO3)sc2c1 | inactive | 
7 | O=C(COC(=O)c1ccc(N2CCCC2=O)cc1)c1ccc(OC(F)F)cc1 | inactive | 
8 | CCNCc1cc2cc(C)ccc2[nH]c1=O | inactive | 
9 | CCO[C@@H]1OC(C(=O)N2CCOCC2)=C[C@H](C)[C@H]1CCCO | inactive | 
10 | O=C(O)c1ccccc1C(=O)Nc1ccccc1[N+](=O)[O-] | inactive | 
11 | CCC(CC)NC(=O)/C=C/c1cccc([N+](=O)[O-])c1 | inactive | 
12 | Cc1ccc(OCc2nc3ccccc3n2C)cc1 | inactive | 
13 | CC(=O)N1N=C(c2ccncc2)OC1(Cc1ccccc1)Cc1ccccc1 | 11.7 µM (active) | 
14 | O=C(OCC1OC(Oc2ccc(O)cc2)C(O)C(O)C1O)c1ccccc1 (stereo not given) | inactive | 
15 | O=C(NCCN1CCOCC1)/C(=C/c1ccc(F)cc1)NC(=O)c1ccccc1 | inactive | 
16 | CCCCN(CC(=O)Nc1cccc(S(=O)(=O)N2CCCC2)c1)Cc1nc2ccccc2c(=O)[nH]1 | 5.86 µM (active) | 
17 | Fc1ccc(-c2csc(-c3ccc(C4SCCS4)cc3)n2)cc1F | inactive | 
18 | Cc1cc2cc(CNC(=O)c3cccs3)ccc2[nH]1 | inactive | 
19 | Cc1cc(C)nc(-n2nc(C)cc2NC(=O)c2ccc(F)cc2F)n1 | 9.28 µM (active) | 
20 | CCCCCCCC(=O)OC(CN1CCCCCC1)CN1CCCC1=O (stereo not given) | inactive | 
21 | NS(=O)(=O)c1ccc(CCNC(=O)CN2C(=O)c3ccccc3S2(=O)=O)cc1 | inactive | 
22 | CCOC(=O)C1CCN(S(=O)(=O)c2c(C)noc2C)CC1 | inactive | 

Row | Compound | Potency | activity change, negative = inhibition
23 | CC(C)c1ccc(/C=C2\NC(=O)NC2=O)cc1 | inactive | 
24 | CCOc1ccc(NC(=O)CN(C)C(=O)Cn2c(=O)cnc3ccccc32)cc1OCC | inactive | 
25 | O=C(Cn1cnc2ccccc2c1=O)Nc1cccc(S(=O)(=O)N2CCCCC2)c1 | inactive | 
26 | CCN1CCN(C(=O)N(Cc2ccc(Cl)cc2)S(=O)(=O)c2ccc(C)cc2)CC1 | inactive | 
27 | CCCOc1ccc(NC(=O)C2OC3OC(C)(C)OC3C3OC(C)(C)OC23)cc1 (stereo not given) | 10.4 µM (active) | 
28 | CCCc1cc(=O)oc2cc(OCC(=O)Nc3ccc(CN4CCOCC4)cc3)c(Cl)cc12 | 10.4 µM (active) | 
29 | CCn1cc(C(=O)N2CC(C)CC(C)C2)c(=O)c2cc(S(=O)(=O)N3CCCC3)ccc21 (stereo not given) | inactive | 
30 | CCOc1ncccc1C(=O)OCC(=O)Nc1cccc(S(=O)(=O)N2CCCCCC2)c1 | inactive | 
31 | CC(=O)N(CC1CCCO1)C1(C(=O)NC2CCCC2)CCCCC1 (stereo not given) | 10.4 µM (active) | 
32 | CC(=O)N1N=C(c2ccccc2)OC1c1cccnc1 (stereo not given) | inactive | 
33 | Cc1cccc(C)c1NC(=O)N1CC(C)OC(C)C1 (stereo not given) | inactive | 
34 | O=C(c1cccc(C(=O)N2CCN(c3ccc(F)cc3)CC2)c1)N1CCN(c2ccc(F)cc2)CC1 | 9.28 µM (active) | 
35 | CN(CC(=O)Nc1ccc(N2CCOCC2)cc1)CC(=O)Nc1ccccc1[N+](=O)[O-] | inactive | 
36 | Cc1nc2cc3c(cc2s1)OCO3 | inactive | 
37 | CCOc1ccccc1N1CCN(C(=S)Nc2ccc(S(N)(=O)=O)cc2)CC1 | inactive | 
38 | O=C1CC(NNc2ccccc2)C(=O)N1c1cccc(Cl)c1 (stereo not given) | inactive | 
39 | Cc1ccc(C(=O)NC(=S)NCCN2CCOCC2)cc1 | inactive | 
40 | COc1ccccc1C(=O)NCCn1cc(SCC(=O)NCc2ccco2)c2ccccc21 | inactive | 
41 | C=CCN1C(=O)C(O)(CC(=O)c2ccccn2)c2ccccc21 (stereo not given) | inactive | 
42 | CC1(C)CC(=O)C=C(Nc2ccccc2)C1 | inactive | 
43 | CC(=O)c1ccc(N2CCN(C(=O)c3ccc(Cl)c(S(=O)(=O)NC4CC4)c3)CC2)c(F)c1 | inactive | 
44 | O=C1OCC2=C1C(c1ccccc1)CC(=O)N2c1cccc(F)c1 (stereo not given) | inactive | 

Row | Compound | Potency | activity change, negative = inhibition
45 | O=C1CC(c2cccc(F)c2)C2=C(CCCC2=O)N1 (stereo not given) | 9.28 µM (active) | 
46 | CN(C)c1ccc(/C=C2\CC3C4CC=C5CC(O)CCC5(C)C4CCC3(C)C2=O)cc1 (stereo not given) | 2.33 µM (active) | 
47 | COc1ccc(-c2cc(=O)oc3cc(OCC(=O)N(C)C4CCS(=O)(=O)C4)ccc23)cc1 (stereo not given) | inactive | 
48 | Cc1cc(=O)oc2cc(OCCC[n+]3ccccc3)ccc12 | 4.65 µM (active) | 
49 | O=C(CN1CCCCC1)Nc1ccccc1C(=O)NC1CC1 | inactive | 
50 | CCc1c(C)nc(SCC(=O)NC2CCCC2)[nH]c1=O | inactive | 
51 | Cc1ccc(S(=O)(=O)c2c[nH]c3ccc(C)cc3c2=O)cc1 | inactive | 
52 | COc1ccc(N(CC(=O)NCCSCc2cccc(Cl)c2)S(C)(=O)=O)cc1 | inactive | 
53 | C=CCn1c(SCc2cc(C(=O)OC)c(C)o2)nnc1-c1ccncc1 |  | -0.417% [at 5.75 µM]
54 | CCn1c(CC(=O)Nc2ccc(C)cc2)nnc1SCC(=O)Nc1nc(C)cs1 | inactive | 
55 | Cc1ccc2nc(NC(=O)C3CSC4(C)CCC(=O)N34)sc2c1 (stereo not given) | inactive | 
56 | COC(=O)c1ccc(COC(=O)c2cnc(Cl)c(Cl)c2)cc1 | inactive | 
57 | Cc1nn(CC(=O)N/N=C/c2ccc(F)cc2)c(C)c1[N+](=O)[O-] | inactive | 
58 | Cc1cc(NC(=O)Nc2ccc(Cl)cc2)n(-c2ccccc2)n1 | inactive | 
59 | COc1ccc(CC(=O)Nc2c(C(N)=O)oc3ccccc23)cc1 | inactive | 
60 | O=C(NCC1CCN(Cc2ccccc2Cl)CC1)Nc1cccc(Cl)c1 | 1.65 µM (active) | 
61 | CCOc1ccc2sc(NS(=O)(=O)c3ccc(N)cc3)nc2c1 | inactive | 
62 | CN(C)c1ccc(NC(=O)CN2C3CCCC2CC(NC(=O)c2ccccc2)C3)cc1 (stereo not given) | inactive | 
63 | O=C(COc1ccc(Cl)cc1)Nc1ccc2oc(=O)ccc2c1 | inactive | 
64 | CCOc1ccc(N/C=C/C(=O)c2cc(OC)c(OC)c(OC)c2)cc1 | inactive | 
65 | Cc1ccn2c(=O)nc(SCC(=O)NCc3ccc4c(c3)OCO4)nc2c1 | inactive | 
66 | Cc1c(OC(C)C(=O)NCC2CCC(C(=O)O)CC2)ccc2c1oc(=O)c1ccccc12 (stereo not given) | 13.1 µM (active) | 

Row | Compound | Potency | activity change, negative = inhibition
67 | COc1ccc(NS(=O)(=O)c2cccc3nsnc23)cc1Cl | inactive | 
68 | CCN(CC)c1nc(-c2ccccc2)cc(C(F)(F)F)c1C#N | inactive | 
69 | Cn1c(=O)cc(SCC(=O)N2CCCC2)c2cc(Cl)ccc21 | inactive | 
70 | CCCCCCOc1ccc(OC(=O)c2cccnc2)cc1 | inactive | 
71 | CCc1cccc(CC)c1NC(=S)NCc1ccc2[nH]c(C)cc2c1 | 2.62 µM (active) | 
72 | Cc1ccc(C(=O)OC(C)CN2CCOCC2)cc1 (stereo not given) | 5.86 µM (active) | 
73 | Cc1ccc(CN(CC(=O)NCC2CCCO2)S(=O)(=O)c2ccc(C)cc2)cc1 (stereo not given) | inactive | 
74 | CC(C)(C)[Si](OCC[C@@H]1C[C@@]1(C)[C@@H](NP(=O)(c1ccccc1)c1ccccc1)c1ccccc1)(c1ccccc1)c1ccccc1 | 2.33 µM (active) | 
75 | O=[N+]([O-])c1cccc(S(=O)(=O)NCc2ccccn2)c1 | inactive | 
76 | O=S(=O)(NCCS(=O)(=O)N1CCN(c2ccccc2)CC1)c1ccc(F)cc1 | inactive | 
77 | O=C(O)c1ccccc1NC(=O)c1ccccc1-c1ccccc1C(=O)O | inactive | 
78 | C/C(=C\c1ccco1)CN1CCC(N2CCC(C(=O)N3CCOCC3)CC2)CC1 | 5.86 µM (active) | 
79 | Cc1cc(=O)oc2ccc(OCC(=O)O)cc12 | inactive | 
80 | CCc1[nH]nc(C(=O)N2CCCC(CO)(Cc3ccc(F)cc3F)C2)c1C (stereo not given) | inactive | 
81 | COc1ccc(C(=O)NNS(=O)(=O)c2ccc(C)cc2)cc1 | inactive | 
82 | C=CCNC(=S)NNC(=O)c1ccc(Br)o1 | inactive | 
83 | Cc1cc(C)c(NC(=O)c2oc3ccccc3c2COc2ccccc2)c(C)c1 | 5.22 µM (active) | 
84 | CCCn1cc(SCC(N)=O)c2ccccc21 | inactive | 
85 | O=C(Cc1cccs1)N(CC1CCCO1)C1(C(=O)NC2CCCCC2)CCCCC1 (stereo not given) | inactive | 
86 | COc1ccc(S(=O)(=O)N2CCC(C(=O)N3CCc4ccccc4C3)CC2)cc1OC | 8.28 µM (active) | 
87 | Cc1ccccc1N1CCN(CCCOc2ccc3c(C)cc(=O)oc3c2)CC1 | inactive | 
88 | CCc1noc(C)c1C(=O)N1CCN(S(=O)(=O)c2cccc(C(F)(F)F)c2)CC1 | inactive | 

Row | Compound | Potency | activity change, negative = inhibition
89 | COc1ccc2[nH]c(=O)c(CN(CC3CCCO3)C(=O)Nc3ccccc3)cc2c1 (stereo not given) | inactive | 
90 | COc1ccc(N2C(=O)NC(NS(=O)(=O)c3ccc(Cl)cc3)(C(F)(F)F)C2=O)cc1 (stereo not given) | inactive | 
91 | CCOC(=O)c1[nH]c2ccc(OC)cc2c1NC(=O)CCN1CCN(Cc2ccccc2)CC1 | inactive | 
92 | CCc1nc2nc(C)c(NS(=O)(=O)c3ccc4c(c3)CCCC4)c(=O)n2[nH]1 | inactive | 
93 | COc1ccc(CNC(=O)C(C)n2nc(C)c3c(C)n(-c4ccccc4)nc3c2=O)c(OC)c1 (stereo not given) | 10.4 µM (active) | 
94 | COc1ccc(S(=O)(=O)N2CCC(C(=O)N3CCCC3)CC2)cc1C | inactive | 
95 | CN(C)S(=O)(=O)c1ccc(N2CCCC2)c(C(=O)Nc2ccc(Br)cc2F)c1 | 8.28 µM (active) | 
96 | CCCOc1ccc(C(=O)CCC(=O)OC(C)C(=O)Nc2ccc(NC(C)=O)cc2)cc1 (stereo not given) | inactive | 
97 | COc1ccc(NC(=O)CN2C(=O)CSc3ccc(S(=O)(=O)N4CCC(C)CC4)cc32)cc1 | inactive | 
98 | CN(C)c1ccc(C=C2C(=O)OC3(CCCC3)OC2=O)cc1 | inactive | 
99 | Cc1ccc2nc(-c3ccncc3)cc(C(=O)Nc3ccc4c(c3)OCCO4)c2c1 | inactive | 
100 | Cc1ccc(Cl)cc1N1CCN(C(=O)c2cccc3c(=O)c(C)c(-c4ccccc4)oc23)CC1 | 2.08 µM (active) | 
101 | CN(C)S(=O)(=O)c1cccc(C(=O)OCC(=O)N2CCCC2=O)c1 | inactive | 
102 | COc1ccc(C(=O)NC2CC2)cc1OC1CCN(C/C=C/c2ccccc2)CC1 | 11.7 µM (active) | 
103 | O=C(c1cnc(Cl)c(Cl)c1)N1CCN(S(=O)(=O)c2ccc(F)cc2)CC1 | inactive | 
104 | COc1ccc(C(=O)NCCCN2CCOCC2)cc1Br | inactive | 
105 | O=C(NCCc1ccccn1)c1nc(Cn2cc([N+](=O)[O-])cn2)no1 | inactive | 
106 | COc1cc(NC(=O)NCC2CCN(Cc3ccc(C)cc3)CC2)cc(OC)c1OC | 10.4 µM (active) | 
107 | O=C(O)[C@@H](S)[C@H](S)C(=O)O | 1.69 µM (active) | 
108 | Cc1ccsc1C(=O)NCCc1ccco1 | inactive | 
109 | O=C(CSc1n[nH]c(-c2cccnc2)n1)Nc1ccc(Cl)cc1 | inactive | 
110 | CC(C)(O)C(=O)NN(C(=O)c1ccccc1)c1cccc(Br)c1 | inactive | 

Source: PubChem BioAssay AID504834 (National Center for Advancing Translational Sciences (NCATS), 2011)
